Test results taken from the supplement of paper PMC11006884.
About 6,500 targets were measured; listed, in parts, are those with a hit and a random draw of the rest. About 2% of all pairs of compound and target were hits. Unmarked numbers belong to inactive results.

What follows are targets tested with COC(=O)C#Cc1ccccc1 [methyl 3-phenylpropiolate] (assay: log2 ratio of iodoacetamide-alkyne labeling of the cysteine site, DMSO over compound (competition); higher = stronger covalent engagement of the cysteine by the compound, active = 1 or more). Conditions: 500 µM; treatment time 1 h; system: HEK293T cell lysate.
Summary of the method: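 Electrophile (500 µM) or vehicle was added to HEK293T lysate (2 mg/mL) for 1 h at ambient temperature before iodoacetamide alkyne labelling (1 h) and click coupling to sCIP-TMT reagents. After pooling, overnight trypsin digestion at 37 °C, streptavidin enrichment and acid elution, peptides were measured by Orbitrap Eclipse LC-MS/MS with FAIMS and quantified in FragPipe. Each cysteine's log2 competition ratio compares mean control-channel with mean compound-channel reporter intensity, control over compound. Data came from duplicate channels across three replicates, excluding cysteines quantified in only one replicate.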

Sequence of UniProt Q9UQ35 (Q9UQ35 whole entry, looked up): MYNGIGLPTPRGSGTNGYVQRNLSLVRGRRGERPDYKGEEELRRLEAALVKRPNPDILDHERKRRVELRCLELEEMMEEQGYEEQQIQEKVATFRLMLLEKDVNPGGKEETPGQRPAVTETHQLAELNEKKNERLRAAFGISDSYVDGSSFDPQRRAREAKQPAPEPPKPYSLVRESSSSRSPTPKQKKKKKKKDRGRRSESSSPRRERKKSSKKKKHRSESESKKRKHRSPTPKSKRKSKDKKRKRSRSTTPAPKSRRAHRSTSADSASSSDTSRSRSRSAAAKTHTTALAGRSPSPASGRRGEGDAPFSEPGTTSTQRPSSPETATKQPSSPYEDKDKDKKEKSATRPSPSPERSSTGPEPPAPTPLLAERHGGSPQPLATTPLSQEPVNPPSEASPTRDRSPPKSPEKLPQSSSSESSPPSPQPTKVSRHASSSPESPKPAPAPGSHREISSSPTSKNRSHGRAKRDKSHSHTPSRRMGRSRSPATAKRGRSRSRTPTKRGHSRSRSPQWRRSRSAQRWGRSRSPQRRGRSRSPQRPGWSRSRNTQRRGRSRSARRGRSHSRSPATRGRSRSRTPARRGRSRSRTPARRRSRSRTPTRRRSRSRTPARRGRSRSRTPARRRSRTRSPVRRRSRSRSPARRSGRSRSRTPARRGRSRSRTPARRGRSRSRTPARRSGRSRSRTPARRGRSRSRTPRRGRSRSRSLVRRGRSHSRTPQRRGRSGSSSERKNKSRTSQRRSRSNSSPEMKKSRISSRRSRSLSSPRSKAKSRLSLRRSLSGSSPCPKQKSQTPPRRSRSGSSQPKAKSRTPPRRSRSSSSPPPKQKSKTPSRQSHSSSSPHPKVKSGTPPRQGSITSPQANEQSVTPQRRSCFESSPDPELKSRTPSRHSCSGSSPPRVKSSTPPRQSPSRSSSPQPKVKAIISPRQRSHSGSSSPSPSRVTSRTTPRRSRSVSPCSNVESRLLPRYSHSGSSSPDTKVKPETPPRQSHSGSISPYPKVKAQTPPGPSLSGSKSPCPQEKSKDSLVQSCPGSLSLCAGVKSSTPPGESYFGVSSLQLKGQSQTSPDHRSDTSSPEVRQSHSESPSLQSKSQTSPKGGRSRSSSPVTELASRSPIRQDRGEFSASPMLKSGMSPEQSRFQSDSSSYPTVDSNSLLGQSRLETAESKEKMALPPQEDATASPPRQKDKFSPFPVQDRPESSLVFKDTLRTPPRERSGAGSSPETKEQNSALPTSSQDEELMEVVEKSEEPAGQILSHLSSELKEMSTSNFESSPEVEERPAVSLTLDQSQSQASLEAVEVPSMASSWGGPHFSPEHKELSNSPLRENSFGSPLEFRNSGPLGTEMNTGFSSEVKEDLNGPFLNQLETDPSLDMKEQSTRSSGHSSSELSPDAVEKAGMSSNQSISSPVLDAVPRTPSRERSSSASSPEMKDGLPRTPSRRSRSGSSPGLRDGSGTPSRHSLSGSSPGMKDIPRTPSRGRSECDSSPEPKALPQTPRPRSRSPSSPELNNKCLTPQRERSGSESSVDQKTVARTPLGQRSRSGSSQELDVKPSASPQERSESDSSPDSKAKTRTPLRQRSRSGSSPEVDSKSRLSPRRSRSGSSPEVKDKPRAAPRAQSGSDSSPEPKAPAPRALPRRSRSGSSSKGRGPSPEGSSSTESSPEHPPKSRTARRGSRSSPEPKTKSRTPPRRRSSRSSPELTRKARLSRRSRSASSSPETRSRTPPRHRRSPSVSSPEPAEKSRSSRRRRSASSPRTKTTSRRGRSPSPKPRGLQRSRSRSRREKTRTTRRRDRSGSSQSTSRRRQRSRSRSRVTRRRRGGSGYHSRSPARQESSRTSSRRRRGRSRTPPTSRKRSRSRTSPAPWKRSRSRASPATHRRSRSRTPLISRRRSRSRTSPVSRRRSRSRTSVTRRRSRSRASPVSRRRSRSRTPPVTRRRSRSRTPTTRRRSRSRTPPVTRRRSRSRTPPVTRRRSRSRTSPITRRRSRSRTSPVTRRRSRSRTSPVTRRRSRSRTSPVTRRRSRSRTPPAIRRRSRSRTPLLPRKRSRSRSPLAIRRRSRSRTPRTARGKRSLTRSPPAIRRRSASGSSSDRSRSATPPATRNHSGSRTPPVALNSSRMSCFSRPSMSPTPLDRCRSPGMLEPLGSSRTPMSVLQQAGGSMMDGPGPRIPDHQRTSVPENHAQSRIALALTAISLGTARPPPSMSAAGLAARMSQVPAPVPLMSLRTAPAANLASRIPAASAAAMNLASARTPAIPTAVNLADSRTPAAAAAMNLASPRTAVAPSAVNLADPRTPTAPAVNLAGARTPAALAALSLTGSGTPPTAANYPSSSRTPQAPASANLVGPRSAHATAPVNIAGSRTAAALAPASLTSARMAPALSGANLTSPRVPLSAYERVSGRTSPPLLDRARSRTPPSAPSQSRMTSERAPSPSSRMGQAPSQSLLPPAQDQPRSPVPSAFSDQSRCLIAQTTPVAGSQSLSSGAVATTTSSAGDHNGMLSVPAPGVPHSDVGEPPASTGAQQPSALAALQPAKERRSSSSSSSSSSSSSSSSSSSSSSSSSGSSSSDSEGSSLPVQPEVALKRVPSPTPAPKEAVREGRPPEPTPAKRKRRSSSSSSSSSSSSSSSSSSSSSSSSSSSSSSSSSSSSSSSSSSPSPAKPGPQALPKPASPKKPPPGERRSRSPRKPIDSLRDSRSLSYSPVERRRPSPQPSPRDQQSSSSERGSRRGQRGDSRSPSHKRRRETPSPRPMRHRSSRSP
Sequence of UniProt Q9NXC5 (Q9NXC5 whole entry): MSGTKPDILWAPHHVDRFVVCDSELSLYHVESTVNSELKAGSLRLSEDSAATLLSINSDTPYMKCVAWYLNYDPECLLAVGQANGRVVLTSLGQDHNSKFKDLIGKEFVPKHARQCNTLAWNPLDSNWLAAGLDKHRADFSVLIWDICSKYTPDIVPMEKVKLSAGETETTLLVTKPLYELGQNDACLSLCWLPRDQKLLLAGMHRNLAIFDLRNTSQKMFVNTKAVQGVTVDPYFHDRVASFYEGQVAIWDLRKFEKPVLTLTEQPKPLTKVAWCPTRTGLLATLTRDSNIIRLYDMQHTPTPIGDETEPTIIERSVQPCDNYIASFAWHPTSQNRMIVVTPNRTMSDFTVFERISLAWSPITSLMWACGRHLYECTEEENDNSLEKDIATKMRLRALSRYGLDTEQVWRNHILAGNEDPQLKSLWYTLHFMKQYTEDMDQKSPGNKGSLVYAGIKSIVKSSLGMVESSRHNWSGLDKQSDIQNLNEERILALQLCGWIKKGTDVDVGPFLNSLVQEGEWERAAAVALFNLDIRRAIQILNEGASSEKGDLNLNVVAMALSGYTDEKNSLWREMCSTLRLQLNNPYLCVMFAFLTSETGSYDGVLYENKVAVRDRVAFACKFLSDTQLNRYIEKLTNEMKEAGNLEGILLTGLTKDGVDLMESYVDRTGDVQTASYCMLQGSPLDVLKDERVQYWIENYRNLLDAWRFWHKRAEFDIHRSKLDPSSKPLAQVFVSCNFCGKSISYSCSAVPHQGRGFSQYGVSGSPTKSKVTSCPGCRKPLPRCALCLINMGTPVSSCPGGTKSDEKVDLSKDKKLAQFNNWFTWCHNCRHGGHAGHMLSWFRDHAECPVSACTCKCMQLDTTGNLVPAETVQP
Sequence of UniProt Q9Y4P8 (Q9Y4P8 whole entry): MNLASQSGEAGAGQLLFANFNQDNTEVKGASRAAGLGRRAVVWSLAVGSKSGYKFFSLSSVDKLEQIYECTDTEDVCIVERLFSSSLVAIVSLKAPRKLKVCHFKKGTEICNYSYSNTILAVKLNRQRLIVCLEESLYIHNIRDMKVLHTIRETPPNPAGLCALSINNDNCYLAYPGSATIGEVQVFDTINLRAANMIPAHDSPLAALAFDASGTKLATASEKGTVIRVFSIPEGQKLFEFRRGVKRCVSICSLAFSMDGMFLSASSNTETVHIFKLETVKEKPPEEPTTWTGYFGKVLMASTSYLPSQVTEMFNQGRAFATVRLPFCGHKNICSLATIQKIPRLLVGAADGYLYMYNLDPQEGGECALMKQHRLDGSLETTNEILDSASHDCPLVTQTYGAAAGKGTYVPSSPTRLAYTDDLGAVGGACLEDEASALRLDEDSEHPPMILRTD
Sequence of UniProt Q9BV68 (Q9BV68 whole entry, looked up): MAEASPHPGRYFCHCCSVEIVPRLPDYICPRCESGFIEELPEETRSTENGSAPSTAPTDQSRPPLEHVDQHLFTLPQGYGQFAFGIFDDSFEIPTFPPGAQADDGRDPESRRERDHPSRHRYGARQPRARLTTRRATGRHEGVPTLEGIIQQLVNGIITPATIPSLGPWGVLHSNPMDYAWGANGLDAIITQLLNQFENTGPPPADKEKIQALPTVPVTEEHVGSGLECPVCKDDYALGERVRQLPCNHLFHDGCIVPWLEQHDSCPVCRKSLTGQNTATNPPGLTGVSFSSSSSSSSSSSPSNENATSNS
Sequence of UniProt Q9H0H5 (Q9H0H5 whole entry): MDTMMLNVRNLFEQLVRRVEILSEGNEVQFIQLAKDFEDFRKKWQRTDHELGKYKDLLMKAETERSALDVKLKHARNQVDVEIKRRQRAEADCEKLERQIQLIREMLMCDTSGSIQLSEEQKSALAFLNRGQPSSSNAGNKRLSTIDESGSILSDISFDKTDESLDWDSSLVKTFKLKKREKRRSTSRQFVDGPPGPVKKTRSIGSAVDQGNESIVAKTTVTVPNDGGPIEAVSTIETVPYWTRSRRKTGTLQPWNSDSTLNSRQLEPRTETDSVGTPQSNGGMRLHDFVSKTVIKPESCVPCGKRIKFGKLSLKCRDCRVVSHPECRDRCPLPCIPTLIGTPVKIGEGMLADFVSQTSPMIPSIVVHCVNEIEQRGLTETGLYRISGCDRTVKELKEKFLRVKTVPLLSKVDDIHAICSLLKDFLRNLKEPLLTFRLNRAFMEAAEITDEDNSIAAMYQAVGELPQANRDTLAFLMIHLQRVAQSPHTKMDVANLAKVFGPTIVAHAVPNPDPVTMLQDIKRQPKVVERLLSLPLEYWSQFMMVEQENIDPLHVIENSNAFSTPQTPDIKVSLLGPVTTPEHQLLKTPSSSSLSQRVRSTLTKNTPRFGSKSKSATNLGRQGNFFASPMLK

Target	log2 ratio of iodoacetamide-alkyne labeling
UniProt Q9NSY1_C912	0.827
DDA1 C25 (UniProt Q9BW61)	0.36
MED17 C110 (UniProt Q9NVC6)	0.34
FAM83D C19 (UniProt Q9H4H8)	1.11 (active)
ZMYM2 C852 (UniProt Q9UBW7)	0.581
SAE1 C214 (UniProt Q9UBE0)	0.502
TCAF1 C488 (UniProt Q9Y4C2)	0.36
IARS2 C91 (UniProt Q9NSE4)	0.81
UniProt Q9Y2D5_C296	0.394
FARSB C195 (UniProt Q9NSD9)	0.621
ATXN10 C356 (UniProt Q9UBB4)	1.32 (active)
KIDINS220 C412 (UniProt Q9ULH0)	0.0082
TELO2 C367 (UniProt Q9Y4R8)	0.0485
RACGAP1 C419 (UniProt Q9H0H5)	0.303
SRRM2 C1480 (UniProt Q9UQ35)	0.319
MIOS C321 (UniProt Q9NXC5)	0.126
UniProt Q9BYG3_C269	0.771
EXOC6B C68 (UniProt Q9Y2D4)	-0.0384
SLC4A1AP C730 (UniProt Q9BWU0)	1.48 (active)
FHOD1 C31 (UniProt Q9Y613)	0.248

Target	log2 ratio of iodoacetamide-alkyne labeling
ITSN2 C810 (UniProt Q9NZM3)	0.0149
SEC63 C366 (UniProt Q9UGP8)	-0.163
ASPSCR1 C224 (UniProt Q9BZE9)	1.02 (active)
STRAP C305 (UniProt Q9Y3F4)	0.0837
RNF126 C15 (UniProt Q9BV68)	0.119
CTSZ C92 (UniProt Q9UBR2)	-0.349
TANC1 C1594 (UniProt Q9C0D5)	1.06 (active)
LIMD1 C305 (UniProt Q9UGP4)	1.43 (active)
DIS3 C213 (UniProt Q9Y2L1)	0.313
UniProt Q9NVH0_C284	0.123
HECTD1 C1995 (UniProt Q9ULT8)	0.345
MRPL44 C53 (UniProt Q9H9J2)	-0.0312
JMJD4 C101 (UniProt Q9H9V9)	0.898
FTO C326 (UniProt Q9C0B1)	0.0865
UniProt Q9NWR8_C324	1.65 (active)
PRR12 C322 (UniProt Q9ULL5)	0.259
UniProt Q9HBK9_C32	1.1 (active)
GPN3 C219 (UniProt Q9UHW5)	0.0998
WIPI2 C393 (UniProt Q9Y4P8)	1.22 (active)
TNKS1BP1 C1324 (UniProt Q9C0C2)	1.18 (active)
